In the supplement of paper PMC11732987, “Enantioselective OTUD7B fragment discovery through chemoproteomics screening and high-throughput optimisation” (Communications Chemistry, 2025):

Columns and labels:
Test in all cases: log2 ratio of Biotin-Ahx-Ub-VS probe labelling (fragment/DMSO); higher = less target engagement (more negative = stronger competition), active = hit call of the paper (q ≤ 0.05, log2 ratio ≤ -1)
Conditions in all cases: compound concentration: 200 uM; treatment time: 3 h
USP19 = target: T1, USP19 (UniProt O94966)
T1 sequence (whole entry): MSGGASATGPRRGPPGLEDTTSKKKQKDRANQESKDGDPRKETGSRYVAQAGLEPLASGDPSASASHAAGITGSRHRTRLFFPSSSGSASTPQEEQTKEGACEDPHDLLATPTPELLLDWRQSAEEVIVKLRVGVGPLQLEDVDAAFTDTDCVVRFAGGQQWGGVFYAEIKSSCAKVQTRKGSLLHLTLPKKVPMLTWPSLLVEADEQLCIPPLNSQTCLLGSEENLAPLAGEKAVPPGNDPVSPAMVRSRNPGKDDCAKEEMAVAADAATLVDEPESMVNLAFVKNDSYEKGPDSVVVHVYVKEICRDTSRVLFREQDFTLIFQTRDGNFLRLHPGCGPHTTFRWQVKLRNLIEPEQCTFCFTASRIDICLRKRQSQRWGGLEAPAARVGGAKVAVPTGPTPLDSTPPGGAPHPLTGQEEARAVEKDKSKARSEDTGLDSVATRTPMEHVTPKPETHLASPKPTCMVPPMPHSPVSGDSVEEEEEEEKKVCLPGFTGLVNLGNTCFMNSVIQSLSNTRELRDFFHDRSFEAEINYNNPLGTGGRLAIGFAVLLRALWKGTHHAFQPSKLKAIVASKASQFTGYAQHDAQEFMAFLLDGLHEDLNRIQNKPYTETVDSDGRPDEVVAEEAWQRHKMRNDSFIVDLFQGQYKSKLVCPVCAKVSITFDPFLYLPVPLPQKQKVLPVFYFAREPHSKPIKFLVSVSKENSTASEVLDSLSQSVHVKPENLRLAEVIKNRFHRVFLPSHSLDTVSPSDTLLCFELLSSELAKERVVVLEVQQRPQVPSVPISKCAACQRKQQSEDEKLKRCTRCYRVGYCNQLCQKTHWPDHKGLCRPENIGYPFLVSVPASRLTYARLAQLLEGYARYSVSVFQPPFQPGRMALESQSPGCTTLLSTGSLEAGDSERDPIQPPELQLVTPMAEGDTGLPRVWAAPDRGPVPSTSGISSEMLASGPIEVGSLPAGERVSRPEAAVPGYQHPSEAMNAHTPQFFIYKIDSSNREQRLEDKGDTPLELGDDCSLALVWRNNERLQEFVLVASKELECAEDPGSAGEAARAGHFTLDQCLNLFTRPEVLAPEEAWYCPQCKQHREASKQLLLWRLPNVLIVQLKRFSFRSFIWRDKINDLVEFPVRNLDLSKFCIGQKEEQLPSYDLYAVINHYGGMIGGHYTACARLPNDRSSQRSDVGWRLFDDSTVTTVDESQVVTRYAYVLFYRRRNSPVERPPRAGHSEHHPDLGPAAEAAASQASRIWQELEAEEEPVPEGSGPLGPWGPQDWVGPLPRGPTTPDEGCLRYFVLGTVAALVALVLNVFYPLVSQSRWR
Procedure, shortened: (§1)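 Using Biotin-Ahx-Ub-VS at 0.5 µM final for 1 h, DUBs were labelled in HEK293T lysate (495 µg per sample) that had first been treated in triplicate with fragment at 200 µM or vehicle for 3 h. NeutrAvidin enrichment, LysC and trypsin digestion and diaPASEF LC-MS/MS followed. Spectronaut label-free quantities were global-median-normalised. Values are average log2 fragment/vehicle ratios by unpaired t-test, using proteins with ≥2 unique peptides.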

USP22 = target: T2, USP22 (UniProt Q9UPT9)
T2 sequence (whole entry): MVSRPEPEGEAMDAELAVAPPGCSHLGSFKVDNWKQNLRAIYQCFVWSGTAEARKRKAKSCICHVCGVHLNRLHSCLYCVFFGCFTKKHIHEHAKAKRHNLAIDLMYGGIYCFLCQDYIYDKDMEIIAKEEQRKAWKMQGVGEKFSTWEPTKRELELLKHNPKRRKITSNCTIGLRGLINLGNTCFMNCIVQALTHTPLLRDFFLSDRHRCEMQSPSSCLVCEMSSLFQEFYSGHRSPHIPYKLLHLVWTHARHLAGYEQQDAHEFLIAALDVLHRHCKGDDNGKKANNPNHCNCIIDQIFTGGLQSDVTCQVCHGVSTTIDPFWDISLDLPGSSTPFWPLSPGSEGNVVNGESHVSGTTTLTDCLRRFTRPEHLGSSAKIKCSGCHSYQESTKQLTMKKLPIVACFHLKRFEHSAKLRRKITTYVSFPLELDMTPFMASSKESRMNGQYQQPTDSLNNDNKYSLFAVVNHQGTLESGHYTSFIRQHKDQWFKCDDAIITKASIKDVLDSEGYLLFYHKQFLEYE
Procedure, shortened: as §1

USP24 = USP24 (UniProt Q9UPU5)
Procedure, shortened: as §1

USP25 = target: T3, USP25 (UniProt Q9UHP3)
T3 sequence (whole entry): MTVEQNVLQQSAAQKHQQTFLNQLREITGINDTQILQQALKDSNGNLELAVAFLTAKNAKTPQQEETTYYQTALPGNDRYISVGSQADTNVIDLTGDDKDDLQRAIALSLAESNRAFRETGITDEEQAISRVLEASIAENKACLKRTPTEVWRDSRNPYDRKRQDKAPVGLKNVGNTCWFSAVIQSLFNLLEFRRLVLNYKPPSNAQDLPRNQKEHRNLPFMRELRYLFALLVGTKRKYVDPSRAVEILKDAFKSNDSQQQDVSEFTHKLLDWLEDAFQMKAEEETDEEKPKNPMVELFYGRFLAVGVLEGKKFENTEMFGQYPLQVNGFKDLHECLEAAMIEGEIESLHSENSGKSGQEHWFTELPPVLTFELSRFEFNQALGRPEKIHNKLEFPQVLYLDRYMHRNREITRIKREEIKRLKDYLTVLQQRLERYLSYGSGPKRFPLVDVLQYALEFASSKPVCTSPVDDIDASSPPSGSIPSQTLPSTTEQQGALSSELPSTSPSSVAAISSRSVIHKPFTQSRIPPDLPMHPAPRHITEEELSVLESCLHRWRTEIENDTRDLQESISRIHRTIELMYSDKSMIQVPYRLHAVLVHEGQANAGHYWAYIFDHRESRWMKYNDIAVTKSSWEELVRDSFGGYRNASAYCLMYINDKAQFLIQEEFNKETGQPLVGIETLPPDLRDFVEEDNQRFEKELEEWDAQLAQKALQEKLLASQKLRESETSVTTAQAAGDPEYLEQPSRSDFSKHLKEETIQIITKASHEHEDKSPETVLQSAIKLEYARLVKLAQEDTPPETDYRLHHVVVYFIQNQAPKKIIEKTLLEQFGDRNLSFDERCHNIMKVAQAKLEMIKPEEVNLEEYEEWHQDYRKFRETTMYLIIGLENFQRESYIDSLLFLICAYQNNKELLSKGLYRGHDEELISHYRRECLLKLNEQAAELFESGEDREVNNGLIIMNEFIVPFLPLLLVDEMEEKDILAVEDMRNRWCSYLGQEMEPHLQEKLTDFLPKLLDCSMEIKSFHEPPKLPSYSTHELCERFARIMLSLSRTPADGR
Procedure, shortened: as §1

USP28 = target: T4, USP28 (UniProt Q96RU2)
T4 sequence (whole entry): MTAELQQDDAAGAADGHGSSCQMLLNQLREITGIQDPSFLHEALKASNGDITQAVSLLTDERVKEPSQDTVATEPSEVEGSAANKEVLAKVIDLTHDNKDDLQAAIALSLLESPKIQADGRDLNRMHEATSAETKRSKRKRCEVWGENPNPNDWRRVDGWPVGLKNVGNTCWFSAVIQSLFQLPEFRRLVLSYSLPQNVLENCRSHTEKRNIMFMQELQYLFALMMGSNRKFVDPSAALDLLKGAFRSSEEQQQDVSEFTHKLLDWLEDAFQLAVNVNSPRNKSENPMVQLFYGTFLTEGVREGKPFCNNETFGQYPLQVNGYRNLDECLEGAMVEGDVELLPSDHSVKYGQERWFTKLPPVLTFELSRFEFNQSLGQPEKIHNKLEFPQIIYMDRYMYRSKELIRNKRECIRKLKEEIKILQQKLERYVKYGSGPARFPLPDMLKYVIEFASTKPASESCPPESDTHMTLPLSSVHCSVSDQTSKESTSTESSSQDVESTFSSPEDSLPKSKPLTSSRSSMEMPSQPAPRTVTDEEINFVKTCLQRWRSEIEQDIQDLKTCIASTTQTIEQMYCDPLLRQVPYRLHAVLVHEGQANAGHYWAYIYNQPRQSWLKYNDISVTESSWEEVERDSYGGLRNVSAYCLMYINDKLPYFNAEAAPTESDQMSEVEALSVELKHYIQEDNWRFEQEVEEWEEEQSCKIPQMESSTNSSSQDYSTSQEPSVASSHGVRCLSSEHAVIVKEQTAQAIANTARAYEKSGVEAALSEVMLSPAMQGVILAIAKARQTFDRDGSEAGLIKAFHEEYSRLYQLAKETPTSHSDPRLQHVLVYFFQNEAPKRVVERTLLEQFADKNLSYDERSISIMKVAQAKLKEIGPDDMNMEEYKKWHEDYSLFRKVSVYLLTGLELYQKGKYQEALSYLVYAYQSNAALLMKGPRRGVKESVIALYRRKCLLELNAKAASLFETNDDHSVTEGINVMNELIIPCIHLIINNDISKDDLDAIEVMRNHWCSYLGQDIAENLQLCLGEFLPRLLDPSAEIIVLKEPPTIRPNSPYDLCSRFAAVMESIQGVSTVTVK
Procedure, shortened: as §1

Measured: log2 ratio of Biotin-Ahx-Ub-VS probe labelling

USP24, sequence (Q9UPU5 whole entry): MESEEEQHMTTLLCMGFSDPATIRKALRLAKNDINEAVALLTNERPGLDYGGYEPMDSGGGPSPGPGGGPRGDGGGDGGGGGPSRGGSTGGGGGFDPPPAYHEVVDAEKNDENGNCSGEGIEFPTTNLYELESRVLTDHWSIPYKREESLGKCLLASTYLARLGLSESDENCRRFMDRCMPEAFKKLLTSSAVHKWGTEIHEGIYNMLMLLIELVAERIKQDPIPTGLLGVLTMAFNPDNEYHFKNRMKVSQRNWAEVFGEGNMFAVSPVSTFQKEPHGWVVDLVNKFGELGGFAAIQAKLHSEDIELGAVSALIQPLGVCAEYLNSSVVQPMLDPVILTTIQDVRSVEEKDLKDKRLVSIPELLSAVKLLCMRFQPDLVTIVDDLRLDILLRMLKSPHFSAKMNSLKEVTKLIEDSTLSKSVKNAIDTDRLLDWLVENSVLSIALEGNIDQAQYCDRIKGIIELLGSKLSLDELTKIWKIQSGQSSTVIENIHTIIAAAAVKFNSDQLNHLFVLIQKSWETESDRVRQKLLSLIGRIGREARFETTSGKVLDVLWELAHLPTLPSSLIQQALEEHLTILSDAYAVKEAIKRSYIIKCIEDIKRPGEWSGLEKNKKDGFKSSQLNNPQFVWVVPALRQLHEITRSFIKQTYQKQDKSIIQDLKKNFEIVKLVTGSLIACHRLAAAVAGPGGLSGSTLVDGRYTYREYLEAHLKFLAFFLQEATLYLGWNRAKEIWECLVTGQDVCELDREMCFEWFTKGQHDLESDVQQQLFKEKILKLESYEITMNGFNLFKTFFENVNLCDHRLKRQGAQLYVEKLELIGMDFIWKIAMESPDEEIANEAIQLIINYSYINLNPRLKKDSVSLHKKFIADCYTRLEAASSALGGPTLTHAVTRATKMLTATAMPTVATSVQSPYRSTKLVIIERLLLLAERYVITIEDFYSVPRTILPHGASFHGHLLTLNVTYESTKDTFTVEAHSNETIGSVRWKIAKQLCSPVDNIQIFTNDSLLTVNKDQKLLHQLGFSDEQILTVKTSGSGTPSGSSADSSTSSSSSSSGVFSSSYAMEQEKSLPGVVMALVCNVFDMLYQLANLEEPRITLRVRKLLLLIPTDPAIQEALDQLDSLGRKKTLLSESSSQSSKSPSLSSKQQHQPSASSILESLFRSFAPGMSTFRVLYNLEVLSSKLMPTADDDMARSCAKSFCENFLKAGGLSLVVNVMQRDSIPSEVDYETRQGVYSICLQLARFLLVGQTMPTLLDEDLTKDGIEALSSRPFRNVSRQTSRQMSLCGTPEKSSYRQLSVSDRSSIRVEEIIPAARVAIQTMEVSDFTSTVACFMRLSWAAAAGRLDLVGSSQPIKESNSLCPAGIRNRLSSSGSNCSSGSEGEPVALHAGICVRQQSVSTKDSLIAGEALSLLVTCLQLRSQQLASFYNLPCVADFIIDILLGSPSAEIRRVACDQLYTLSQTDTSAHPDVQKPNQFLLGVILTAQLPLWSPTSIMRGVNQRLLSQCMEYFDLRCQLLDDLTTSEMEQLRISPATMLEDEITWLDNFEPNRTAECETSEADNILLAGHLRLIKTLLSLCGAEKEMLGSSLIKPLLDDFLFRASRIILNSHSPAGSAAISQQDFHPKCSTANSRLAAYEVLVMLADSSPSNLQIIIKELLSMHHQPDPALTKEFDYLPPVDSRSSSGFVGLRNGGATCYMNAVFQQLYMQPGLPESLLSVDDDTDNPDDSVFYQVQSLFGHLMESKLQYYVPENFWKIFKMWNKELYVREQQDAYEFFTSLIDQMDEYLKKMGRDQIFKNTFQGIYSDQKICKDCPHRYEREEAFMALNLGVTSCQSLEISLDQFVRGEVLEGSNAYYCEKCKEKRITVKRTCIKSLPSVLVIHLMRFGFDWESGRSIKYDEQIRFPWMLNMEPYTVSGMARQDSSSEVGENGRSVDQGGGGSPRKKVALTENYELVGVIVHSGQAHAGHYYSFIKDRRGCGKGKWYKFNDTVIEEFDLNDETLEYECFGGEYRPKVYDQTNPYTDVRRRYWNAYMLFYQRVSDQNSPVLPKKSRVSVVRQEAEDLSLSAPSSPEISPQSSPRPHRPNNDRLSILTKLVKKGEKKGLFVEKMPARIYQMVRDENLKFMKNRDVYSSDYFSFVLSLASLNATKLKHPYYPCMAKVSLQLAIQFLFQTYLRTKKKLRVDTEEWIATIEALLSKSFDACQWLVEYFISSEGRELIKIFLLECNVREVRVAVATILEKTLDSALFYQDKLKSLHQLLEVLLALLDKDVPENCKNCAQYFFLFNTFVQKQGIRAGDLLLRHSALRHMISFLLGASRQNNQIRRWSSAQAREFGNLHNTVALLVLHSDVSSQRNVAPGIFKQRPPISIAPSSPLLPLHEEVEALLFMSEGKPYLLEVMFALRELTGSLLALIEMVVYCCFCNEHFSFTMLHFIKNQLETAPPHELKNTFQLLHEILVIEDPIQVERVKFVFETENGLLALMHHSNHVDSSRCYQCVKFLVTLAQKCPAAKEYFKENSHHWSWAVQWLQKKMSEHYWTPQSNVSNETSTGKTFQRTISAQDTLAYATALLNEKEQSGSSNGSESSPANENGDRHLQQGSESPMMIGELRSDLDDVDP

CS(=O)(=O)N1CCCN(C(=O)CCl)CC1
inactive: USP19 -0.0881 | USP22 0.0754 | USP24 -0.0413 | USP25 -0.243 | USP28 -0.549
